# Assay results from PubChem BioAssay (NCATS).
# Inconclusive results are not listed. Entries that show only a call come without a potency. Activity calls are given as the source filed them. Calls follow the shape of the dose curve; as a rule, active = well fitted curve in the direction sought with a large enough effect; inconclusive = small, poorly fitted or top-dose-only effect, or another doubt; inactive = no such curve, though single readings can be large; an effect the other way counts as inactive or inconclusive.
# What was measured:
# [1] = system: Zika virus NS2B-NS3 protease; assay: Primary screen GU AMC qHTS for Zika virus inhibitors (AID 1347154); also: nearly all actives have a fitted effect of over 70% in size
# Summary of the method: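 Fluorogenic AMC-substrate cleavage by noncovalent NS2B-NS3 protease complex (25 nM, pH 8.0 Tris buffer with Tween 20) followed for 15 minutes at room temperature (~20% conversion). Percent inhibition from ex340/em450 signal change, fitted by 4-parameter Hill equation.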
# [2] = ZIKV-mCherry secondary qHTS for Zika virus inhibitors (AID 1347158); also: potency is read from the fitted curve at half-maximal effect
# Summary of the method: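 Percent infection is the share of Hoechst-identified Vero nuclei with mCherry signal above 450 RFU (3 SD over negative controls). Cells were infected with recombinant ZIKV-mCherry at MOI 1 after compound addition and imaged 48–72 h later.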
# [3] = Confirmatory screen NINDS Rhodamine qHTS for Zika virus inhibitors (AID 1347161); also: nearly all actives have a fitted effect of over 60% in size; also: potency is read from the fitted curve at half-maximal effect
# Summary of the method: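 Rhodamine110-peptide cleavage (1.5 µM substrate) by 25 nM linked NS2B-NS3 enzyme at pH 8.0 (Tris, Tween 20), after 15 min RT preincubation with compounds; 15-min fluorescence change normalized to controls and Hill-fitted.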
# [4] = system: Zika virus NS2B-NS3 protease (linked); assay: 384 well plate NINDS AMC confirmatory qHTS for Zika virus inhibitors (AID 1347163);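 also: linked protease at 5 30 or 60 nM final depending on run; fluorescence of AMC released from Ac-VKTGKR-AMC peptide cleaved by the protease; top concentration of the series differs between compounds; nearly all actives have a fitted effect of over 50% in size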
# Summary of the method: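 Fluorescence at 355/460 nm was read after 25 minutes of cleavage of 30 microM Ac-VKTGKR-AMC at room temperature, in the dark. Before substrate addition, compounds (up to 1 mM final) sat ~15 minutes with 5, 30 or 60 nM linked protease. Signals were normalized to no-enzyme and no-inhibitor wells.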
# [5] = system: Zika virus NS2B-NS3 protease (linked construct); assay: 384 well plate NINDS Rhodamine confirmatory qHTS for Zika virus inhibitors (AID 1347164);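 also: fluorescence from protease cleavage of Ac-LKRR-rhodamine 110 substrate; top concentration of the series differs between compounds; nearly all actives have a fitted effect of over 65% in size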
# Summary of the method: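 Fluorescence at 485/538 nm was measured 25 minutes after adding 10 microM Ac-LKRR-Rd substrate, in the dark at room temperature. The protease (5, 30 or 60 nM final) had been preincubated ~15 minutes with compound; aprotinin as control.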
# [6] = Vero cells viability qHTS for Zika virus inhibitors (AID 1347167)
# Summary of the method: (§1)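 Luminescent ATP readout (CellTiter Glo) after 30 min at 37 degrees C gives viability; cells in DMEM + 4% FBS were treated 24 to 48 hours with compound, following overnight attachment.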
# [7] = HepG2 cells viability qHTS for Zika virus inhibitors (AID 1347168)
# Summary of the method: as §1
# [8] = system: Zika virus NS2B-NS3 protease (linked construct); assay: Primary screen NINDS Rhodamine qHTS for Zika virus inhibitors (AID 1347160); also: nearly all actives have a fitted effect of over 55% in size
# Summary of the method: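 Aprotinin served as in-plate control. Conditions: 25 nM linked NS2B-NS3, pH 8.0 Tris buffer, titrated compounds, 15 min preincubation and 15 min reaction with 1.5 microM Rhod110 substrate at room temperature.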
# [9] = target: Lysine-specific demethylase 5B (Homo sapiens) (UniProt Q9UGL1); assay: Optimization screen for KDM5B Histone Demethylases FDH coupled qHTS against the LOPAC library (AID 1347166); details: KDM5B demethylation, FDH-coupled NADH fluorescence (FDH is formaldehyde dehydrogenase); at 57.5 µM (top of the series)
# Lysine-specific demethylase 5B (Homo sapiens), sequence (Q9UGL1 whole entry, looked up): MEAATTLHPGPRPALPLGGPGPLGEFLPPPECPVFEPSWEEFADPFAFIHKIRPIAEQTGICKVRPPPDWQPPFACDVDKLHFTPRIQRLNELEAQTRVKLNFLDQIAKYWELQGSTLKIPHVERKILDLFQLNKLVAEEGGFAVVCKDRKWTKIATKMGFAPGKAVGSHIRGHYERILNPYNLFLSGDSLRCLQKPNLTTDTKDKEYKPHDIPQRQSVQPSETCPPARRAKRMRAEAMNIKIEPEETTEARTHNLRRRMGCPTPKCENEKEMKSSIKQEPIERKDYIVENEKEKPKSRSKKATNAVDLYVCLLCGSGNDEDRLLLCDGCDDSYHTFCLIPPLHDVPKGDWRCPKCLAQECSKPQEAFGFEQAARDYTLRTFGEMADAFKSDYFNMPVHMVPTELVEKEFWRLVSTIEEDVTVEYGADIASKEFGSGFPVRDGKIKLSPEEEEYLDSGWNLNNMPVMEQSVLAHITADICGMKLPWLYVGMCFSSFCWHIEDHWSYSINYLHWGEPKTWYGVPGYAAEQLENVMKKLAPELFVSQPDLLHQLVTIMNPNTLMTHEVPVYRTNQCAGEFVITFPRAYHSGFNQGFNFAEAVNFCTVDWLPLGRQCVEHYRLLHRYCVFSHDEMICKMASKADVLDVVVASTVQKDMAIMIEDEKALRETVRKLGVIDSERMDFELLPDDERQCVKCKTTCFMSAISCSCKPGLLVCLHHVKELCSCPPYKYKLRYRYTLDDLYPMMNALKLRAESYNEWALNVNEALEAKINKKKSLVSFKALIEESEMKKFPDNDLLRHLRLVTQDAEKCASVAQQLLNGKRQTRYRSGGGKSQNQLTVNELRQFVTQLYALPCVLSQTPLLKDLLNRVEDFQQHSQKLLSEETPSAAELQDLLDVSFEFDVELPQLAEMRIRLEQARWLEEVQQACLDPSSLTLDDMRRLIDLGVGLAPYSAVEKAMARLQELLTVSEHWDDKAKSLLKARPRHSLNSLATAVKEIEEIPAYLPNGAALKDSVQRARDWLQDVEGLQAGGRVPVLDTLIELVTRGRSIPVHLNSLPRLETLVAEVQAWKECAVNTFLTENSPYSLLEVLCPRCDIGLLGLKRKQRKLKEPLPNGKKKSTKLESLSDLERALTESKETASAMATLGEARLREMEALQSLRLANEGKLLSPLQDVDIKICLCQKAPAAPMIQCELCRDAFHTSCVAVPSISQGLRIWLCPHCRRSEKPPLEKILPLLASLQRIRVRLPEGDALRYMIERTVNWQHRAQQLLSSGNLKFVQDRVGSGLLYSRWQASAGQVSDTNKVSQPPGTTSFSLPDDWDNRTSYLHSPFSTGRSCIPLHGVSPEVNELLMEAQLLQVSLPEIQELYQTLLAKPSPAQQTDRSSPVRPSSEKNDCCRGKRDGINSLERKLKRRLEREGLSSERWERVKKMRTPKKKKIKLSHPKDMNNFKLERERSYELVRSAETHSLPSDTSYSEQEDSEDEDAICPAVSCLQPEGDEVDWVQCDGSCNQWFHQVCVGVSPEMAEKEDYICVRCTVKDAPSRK
# Summary of the method: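 KDM5BDeltaAP (200nM final) in 50mM HEPES pH 7.5, 0.01% Tween-20 was preincubated with compound for 10 min at room temperature. A substrate mix of 12.5uM H3K4Me3, 25uM a-ketoglutarate, ascorbate, Fe2+, NAD+ and formaldehyde dehydrogenase was then added. NADH fluorescence (340/450 nm) was read initially and after 30 min.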
smiles,measurement,setting,value
C/C(=C\c1ccc(C(=O)O)cc1)c1ccc2c(c1)C(C)(C)CCC2(C)C,Potency,[1],inactive
same,Potency,[2],7.94 µM (active)
same,Potency,[3],1.56 µM (active)
same,Potency,[4],inactive
same,Potency,[5],inactive
same,Potency,[6],inactive
same,outcome,[7],inactive
NS(=O)(=O)c1cccc2c1c([N+](=O)[O-])cc1nc(O)c(O)nc12,Potency,[1],inactive
NC(=Nc1ccccc1)NC(=O)c1nc(Cl)c(N)nc1N,Potency,[1],inactive
CC(=O)NCCc1c[nH]c2ccc(O)cc12,Potency,[1],inactive
same,outcome,[8],inactive
same,"activity, negative = inhibition",[9],-23.2% (inactive)
N[C@H](C(=O)O)c1cc(O)cc(O)c1,Potency,[1],inactive
same,"activity, negative = inhibition",[9],-24% (inactive)
O=C(O)C1=CCCN(CCON=C(c2ccccc2)c2ccccc2)C1,Potency,[1],inactive
same,"activity, negative = inhibition",[9],1.04% (inactive)
CCCn1c(=O)c2[nH]c(C3CCCC3)nc2n(CCC)c1=O,Potency,[1],inactive
same,"activity, negative = inhibition",[9],-5.16% (inactive)
C[C@@]1(C2CCCC2)Cc2cc(OCC(=O)O)c(Cl)c(Cl)c2C1=O,Potency,[1],inactive
same,"activity, negative = inhibition",[9],-5.03% (inactive)
Cc1nc2c(OCc3ccccc3)cccn2c1CC#N,Potency,[1],inactive
same,"activity, negative = inhibition",[9],0.134% (inactive)
Oc1cc2c(cc1O)C(c1ccccc1)CNCC2 (stereo not given),Potency,[1],inactive
O=c1[nH]c2ccccc2c2ccccc12,Potency,[1],inactive
Nc1ncnc2c1ncn2C1CCCO1 (stereo not given),Potency,[1],inactive
same,"activity, negative = inhibition",[9],-7.06% (inactive)
CCCCCCC(=O)OC1CC(C)(C)NC(C)(C)C1,Potency,[1],inactive
same,"activity, negative = inhibition",[9],-0.896% (inactive)
O=[N+]([O-])c1cccc2c(Br)[nH]nc12,Potency,[1],inactive
same,"activity, negative = inhibition",[9],-1.9% (inactive)
COc1ccccc1N1CCN(CCCNc2c(C)c(=O)n(C)c(=O)n2C)CC1,Potency,[1],inactive
same,Potency,[3],inactive
same,"activity, negative = inhibition",[9],-1.72% (inactive)
same,Potency,[6],inactive
same,outcome,[7],inactive
